Drawing on PubChem BioAssay (NCATS), this text covers outcome, max response and Potency for 39 compounds.

Several values for one entry are separate records, joined by “and”; a condition that tells them apart may be missing. Equal entries are not always repeated. Results filed as inconclusive are left out. Some compounds were tested as several samples or in several runs, with calls that do not always agree. A number with no mark means an inactive call. Activity calls are given as the source filed them. Calls follow the shape of the dose curve; as a rule, active = well fitted inhibition curve with a large enough effect; inconclusive = small, poorly fitted or top-dose-only effect; inactive = flat fitted curve, though single readings scatter.
% is scaled to controls: 0 for no effect and ±100 for the full control effect; potency is read from the fitted curve at half-maximal effect.

The assay has as its system KB-3-1. The assay is described as follows: Cytotoxic Profiling of Annotated Libraries Using Quantitative High-Throughput Screening (AID 1296008). Also: nearly all actives have a fitted effect of over 60% in size. The settings on record: Five cell lines viability, CellTiter-Glo ATP luminescence, 48-72 h; max response: hits give low values. An outline of the steps:
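Compounds were pin-transferred onto cells and incubated 48 or 72 hr at 37 degree Celsius, 95% humidity. CellTiter-Glo was added, plates sat 10 min at room temperature, then ATP-coupled luminescence was imaged as the viability read-out.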
Take `COc1nccc(-c2c(-c3ccc(F)cc3)ncn2C2CCC(O)CC2)n1` (configuration not stated): the compound was called inactive.

For `CNc1nc(Nc2ccc(C(=O)N3CCOCC3)cc2OC)ncc1Cl`, the max response is -5.95% and the compound was called inactive.

Turning to `O=C1C(c2c(O)[nH]c3ccccc23)=Nc2ccccc21`, the result was inactive.

As for `COc1cc(Nc2nc3ccccc3nc2NS(=O)(=O)c2ccc(NC(=O)c3ccc(C)c(OC)c3)cc2)cc(OC)c1`, the max response is 6.27% and the call was inactive.

For `COc1ccc(-c2ccc3ncc4c(c3c2)n(-c2ccc(N3CCNCC3)c(C(F)(F)F)c2)c(=O)n4C)cn1`, the Potency was 16.6 nM (active) and 41.1 nM (active).

In the case of `NS(=O)(=O)c1cc(Cl)c(Cl)c(S(N)(=O)=O)c1`, the max response is 1.19% and 6.82% and 0.356%.

As to `CN1C(=O)C(Cc2c[nH]c3ccccc23)NC1=S` (configuration not stated), the max response was 2.81% and the result was inactive.

In the case of `CN1c2ccccc2C(=O)N2CCc3c([nH]c4ccccc34)C21` (configuration not stated), the Potency is 5.17 µM (active) and the max response was 1.03%.

Take `CNC(=O)c1c(-c2ccc(F)cc2)oc2cc(N(CCO)S(C)(=O)=O)c(C3CC3)cc12`: the max response was -0.402%.

Take `CC1CCN(c2cc(N3CCN(C)CC3)ccc2NC(=O)c2cc(C#N)c[nH]2)CC1`: the max response was 9% and 4.39%.

As for `COc1ccnc(CS(=O)c2nc3ccc(OC(F)F)cc3[nH]2)c1OC` (configuration not stated), the max response is -0.194% and 5.88%.

Turning to `c1cc(OCCN2CCCCC2)cc(-c2n[nH]c3ccc(-c4ncn[nH]4)cc23)c1`, the max response was -21.9%.

Turning to `CCOC(=O)[C@H](CCc1ccccc1)N[C@@H](C)C(=O)N1CCCC1C(=O)O` (some centres not stated), the max response is 2.47%.

As for `O=C(CO)N1CCC(c2[nH]nc(-c3ccc(Cl)cc3)c2-c2ccncn2)CC1`, the max response is 6.51% and the compound was called inactive.

Turning to `Cc1ccccc1-n1c(Cn2nc(-c3cccc(O)c3)c3c(N)ncnc32)nc2cccc(C)c2c1=O`, the max response is 4.26% and -1.18%.

For `CC(C)(OCc1nn(Cc2ccccc2)c2ccccc12)C(=O)O`, the max response is 5.01% and 9.63%.

On to `Nc1ccc(-c2ccc3ncc4ccc(=O)n(-c5cccc(C(F)(F)F)c5)c4c3c2)cn1`, for which the Potency was 4.2 nM (active) and 65.1 nM (active).

Turning to `Cc1ccccc1C(C(=O)NC1CCCCC1)N(C(=O)CNc1ccc(C#N)cc1)c1cccc(F)c1` (configuration not stated), the max response was 5.31% and the result was inactive.

As for `O=c1cc(-c2ccc(O)c(O)c2)oc2cc(O)cc(O)c12`, the compound was called inactive.

Turning to `COc1nc(C)cnc1NS(=O)(=O)c1cccnc1-c1ccc(-c2nnco2)cc1`, the max response was -0.147% and the compound was called inactive.

As for `O=C(c1ccc(C(=O)N2CCC(N3CCCC3)CC2)c(Nc2ccccc2)c1)N1CCC(N2CCCC2)CC1`, the max response is -1.29% and -4.53%.

With `CC(C)CNc1ccnc(NCc2csc(-c3ccccc3)n2)n1`, the Potency was 14.6 µM (active).

With `Clc1ccc(C2(c3ccc(-c4cn[nH]c4)cc3)CCNCC2)cc1`, the Potency was 16.6 µM (active) and 16.4 µM (active).

As to `CC1=C(C(=O)Nc2cc3cn[nH]c3cc2F)C(c2ccc(C(F)(F)F)cc2)CC(=O)N1` (configuration not stated), the max response was 1.78% and 8.86%.

Consider `CC(=O)N1CCN(c2ccc(OCc3nn(C)c(C)c3-c3cccc4c(CCCOc5cc(C)c(Cl)c(C)c5)c(C(=O)O)n(Cc5cccnc5)c34)cc2)CC1`, for which the max response is 1.85%.

Take `c1ccc(CNc2nc(N3CCOc4ccccc43)nc3c2CCCC3)cc1`: the max response was 8.67% and -13.6%.

As for `Cn1c(=O)c(-c2c(Cl)cccc2Cl)cc2cnc(Nc3cccc(C(=O)O)c3)nc21`, the Potency was 4.61 µM (active) and the outcome was inactive.

With `CCN1C[C@H](C)n2c(c(O)c3c(=O)n(Cc4ccc(F)c(Cl)c4)nc(C(=O)NC)c32)C1=O`, the max response was 3.26% and 8.63%; the result was inactive.

For the compound `COc1ccc(CCC(=O)Nc2nc3ccc(Cl)cc3s2)cc1OC`, the max response is -8.12% and -15.4%.

As to `Cc1cc2c(cc1C1(c3ccc(C(=O)O)cn3)CC1)C(C)(C)CCC2(C)C`, the max response is 4.32% and the compound was called inactive.

In the case of `COc1cc2ncnc(Nc3cc(Br)c(O)c(Br)c3)c2cc1OC`, the compound was classed as inactive.

On to `O=C(O)CCNc1cc(N2CCc3ccccc3CC2)nc(-c2ccccn2)n1`, for which the max response is -6.65% and -1.07%; the compound was classed as inactive.

For the compound `CN1CCC(COc2cnc(-c3cccc(Cn4nc(-c5cccc(C#N)c5)ccc4=O)c3)nc2)CC1`, the max response was -7.63%.

Turning to `C[C@@]1(c2cc(-c3cncnc3)c(F)cc2F)CCSC(N)=N1`, the max response is -3.27% and the compound was classed as inactive.

Consider `C[C@H](c1ccc(F)cc1CCCC(=O)O)N(c1cc(F)ccc1F)S(=O)(=O)c1ccc(Cl)cc1`, for which the max response was -5.45% and 4.45%.

`COc1ccc(-c2cc(=O)c3c(O)cc(O[C@@H]4O[C@H](CO[C@@H]5O[C@@H](C)[C@H](O)[C@@H](O)[C@@H]5O)[C@@H](O)[C@H](O)[C@@H]4O)cc3o2)cc1O`: the max response is -0.879%.

On to `COC(=O)N1CCN(Cc2cccc(NC(=O)Nc3ccc(C)nc3)c2F)CC1`, for which the max response is -23.5%.

In the case of `Cc1cnc(-c2cc(N3CCN(C(=O)CCS(C)(=O)=O)CC3)ncc2Cl)c(C)c1`, the max response was 3.56% and 2.16%.

Consider `NC(=O)c1ccc(N(C(N)=O)c2c(F)cccc2F)nc1-c1ccc(F)cc1F`, for which the max response was 7.33% and the result was inactive.
